# Results taken from PubChem BioAssay.
# Target: Left-right determination factor 2 (Homo sapiens) (UniProt O00292)
# Test: small molecules binding LEFTY2 protein – biochemical, small-molecule microarray, 635 nm fluorescence scan, primary screen (AID 1110)
# Settings: higher = more signal
# Chain of Left-right determination factor 2 (Homo sapiens) (O00292 whole entry, looked up): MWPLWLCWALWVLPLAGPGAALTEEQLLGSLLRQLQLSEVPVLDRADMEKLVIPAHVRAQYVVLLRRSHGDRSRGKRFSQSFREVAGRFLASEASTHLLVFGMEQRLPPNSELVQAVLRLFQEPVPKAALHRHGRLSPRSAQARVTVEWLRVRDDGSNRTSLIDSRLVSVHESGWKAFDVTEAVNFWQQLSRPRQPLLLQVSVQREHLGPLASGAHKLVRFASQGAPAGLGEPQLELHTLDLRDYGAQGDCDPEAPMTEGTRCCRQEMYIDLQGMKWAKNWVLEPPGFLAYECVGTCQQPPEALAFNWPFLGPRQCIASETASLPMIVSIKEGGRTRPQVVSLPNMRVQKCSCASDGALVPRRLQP
row,SMILES,composite z-score
1,O=C1O[C@H](Cc2ccccc2)[C@@H]2[C@H]3C=CCCC=C3CN2[C@H]1Cc1ccc(O)cc1,-0.543
2,CN1C(=O)[C@@H]2[C@@H](CC(COc3ccccc3)=C3[C@@H](CCc4ccccc4)OB(O)C[C@@H]32)C1=O,-0.194
3,CCOC(=O)C[C@H]1[C@H](OC(=O)Cc2ccc3c(c2)OCO3)[C@@H](NC(=O)Cc2ccc(OC)cc2)c2cc(OCCCO)ccc2N1C(=O)Cc1ccc(OC)cc1,-0.261
4,CN(C)CCCNC(=O)[C@@]1(Cc2ccccc2I)c2ccccc2C(=O)N(C2CCCCC2)[C@H]1c1ccc(CO)cc1,0.0837
5,CCCCC(=C=CC[C@H](O)c1ccc(CO)o1)CCO,0.346
6,COC(=O)[C@@]1(Cc2ccc(F)cc2)[C@H]2c3cc(C(=O)N(C)C)n(C)c3C[C@H]2CN1C(=O)c1ccccc1,-0.21
7,CC1CC/C=C\[C@H]2OC34C=CCN(c5ccc(Cl)cc5)C(=O)[C@H]3N(CCCCCCO)C(=O)[C@]4(C)C2C(=O)O1 (some centres not stated),-1.56
8,O=C1C[C@]2(c3ccc([N+](=O)[O-])cc3)C(=O)N(C3CC3)c3cc(CO)ccc3[C@H]2N1C1CCCCC1,0.0985
9,CCCC[C@H]1C[C@@H]1[C@@H]1N(C(C)=O)[C@H](c2cccc(OC)c2)CC12CC2,-0.305
10,Cc1ccc(S[C@]2(C(=O)NCC(F)(F)F)CC(=O)N(Cc3ccccc3C(F)(F)F)[C@@H]2c2ccc(CO)cc2)cc1,-1.32
11,Cc1ccc(S[C@]2(C(=O)NCCCN(C)C)CC(=O)N(C3Cc4ccccc4C3)[C@@H]2c2ccc(CO)cc2I)cc1,-1.11
12,N#Cc1ccc(C(O)C2C=CC3C(=O)NC(=O)C3N2Nc2ccc(Cl)cc2Cl)cc1 (configuration not stated),-0.535
